The panel holds about 83,000 compounds, 20% with a hit somewhere; the sample as a whole holds those more often.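 96-well plates, one dose, 48 hours. Percent growth reported; active if below 10.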 Active and inactive are the calls of the source.
Legend:
Assay in all cases: NCI-60 one-dose screen, 48 h (100 = growth as untreated, 0 = no growth, -100 = all killed)
Conditions in all cases: 10 µM unless noted
[1] = tested on: NCI-H23 lung
[2] = tested on: NCI-H226 lung
[3] = tested on: NCI-H322M lung
[4] = tested on: HOP-62 NSCLC
[5] = tested on: NCI-H460 lung
[6] = tested on: NCI-H522 lung
[7] = tested on: A549/ATCC NSCLC
[8] = tested on: 786-0 renal
[9] = tested on: COLO 205 colon
[10] = tested on: DU-145 prostate
[11] = tested on: K-562 leukemia
[12] = tested on: MALME-3M melanoma
[13] = tested on: MDA-MB-231 breast
[14] = tested on: RXF 393 renal
[15] = tested on: SF-268 CNS
[16] = tested on: SF-295 CNS
[17] = tested on: SF-539 CNS
[18] = tested on: UACC-257 melanoma
[19] = tested on: M14 melanoma
[20] = tested on: HOP-92 NSCLC

Measured: growth

Cc1cc(=O)[nH]c(=O)n1Cc1cn(-c2c3ccccc3nc3ccccc23)nn1
inactive: [1] 94% | [2] 105% | [3] 105% | [4] 95.6% | [5] 99.3% | [7] 92.3% | [8] 79.4% | [9] 96.1% | [10] 15.7% | [12] 93.6% | [13] 77.3% | [14] 90.7% | [15] 90.4% | [16] 102% | [17] 98.9% | [18] 67% | [19] 97.8%
active: [6] -74.3% | [11] 7.13%

COc1cc(C(=O)c2cc(C)c3[nH]c4ccc(C)cc4c3c2C)cc(OC)c1OC
active: [5] 6.57% | [9] -19.2% | [10] 1.16% | [17] 0.519%
inactive: [1] 16.7% | [2] 54.4% | [3] 39.9% | [4] 38.9% | [6] 19.8% | [7] 20.9% | [8] 19.4% | [11] 11.5% | [12] 34.3% | [13] 27.6% | [14] 36.8% | [15] 29.3% | [16] 11.7% | [18] 68.8% | [19] 23.7%

Oc1ccc(CCl)c2cccnc12
inactive: [1] 59.4% | [2] 101% | [3] 71.9% | [4] 92.8% | [5] 55% | [6] 52.6% | [7] 76.1% | [8] 97.6% | [9] 35.9% | [10] 88.1% | [11] 43.9% | [12] 37.3% | [13] 94.5% | [14] 75.7% | [15] 73.2% | [16] 99% | [17] 90.3% | [18] 24.9% | [19] 61.6%

CCN(CC)CCNc1nc2ccccc2c2c(=O)c3cc(Cl)ccc3sc12
active: [5] 8.93% | [11] -25.5% | [13] -2.23%
inactive: [1] 79.7% | [2] 91.7% | [3] 87.5% | [4] 76.7% | [6] 63.9% | [7] 52.3% | [8] 74.5% | [9] 64.2% | [10] 43% | [12] 88.4% | [14] 79.1% | [15] 62.1% | [16] 29.2% | [17] 67.2% | [18] 93.2% | [19] 31%

Cc1c(C(=O)/C=C/Nc2c(Cl)cc(S(N)(=O)=O)cc2Cl)sc2nc3ccccc3n12
inactive: [1] 99.8% | [2] 99.6% | [3] 107% | [4] 107% | [5] 104% | [6] 89.9% | [7] 103% | [8] 107% | [9] 110% | [10] 107% | [11] 105% | [12] 105% | [13] 102% | [14] 115% | [15] 95.4% | [16] 101% | [17] 96.6% | [18] 105% | [19] 106%

COc1cc(C2CC(c3cccc(Br)c3)=NN2C(C)=O)cc(OC)c1OC (configuration not stated)
inactive: [1] 24.8% | [2] 28% | [3] 33% | [4] 43.7% | [20] 78.3% | [7] 29.1% | [8] 40.7% | [10] 20% | [11] 49.2% | [12] 54.2% | [14] 33.3% | [15] 55.3% | [18] 81.7%
active: [6] -13.8% | [9] 2.52% | [13] 4.94% | [16] 0.219% | [17] -5.96% | [19] 8.38%

N#Cc1c(Nc2cccc(Cl)c2)sc(C(=O)c2cc3cc(Cl)ccc3o2)c1N
inactive: [1] 77% | [2] 94% | [3] 113% | [4] 107% | [5] 46.7% | [6] 34.8% | [7] 94.1% | [8] 96.9% | [9] 89% | [10] 30.6% | [11] 51.9% | [12] 101% | [13] 75.6% | [14] 105% | [15] 67.7% | [16] 123% | [17] 84% | [18] 102% | [19] 105%

COc1ccc(C(=O)C[C@]2(O)C(=O)Nc3c(Cl)ccc(Cl)c32)cc1
inactive: [1] 44.3% | [2] 58.8% | [3] 47.5% | [4] 40.4% | [5] 10.1% | [6] 13.4% | [7] 53.4% | [8] 55.9% | [10] 21.7% | [11] 13.6% | [12] 51.1% | [13] 49% | [15] 61.9% | [18] 63.9%
active: [9] 7.6% | [14] -3.05% | [16] 4.67% | [17] -11.6% | [19] 5.9%
